Reference: ChEMBL document CHEMBL4513216, “Probing the Open Global Health Chemical Diversity Library for Multistage-Active Starting Points for Next-Generation Antimalarials” (ACS Infect Dis, 2020)
In all, about 65,000 compounds went through this assay and about 2,100 (3.2%) showed an effect of 50% or more. The median lay at about -52%. Shown is part of a subset that was picked to be rich in strong results.

The compounds below were run on Plasmodium falciparum (assay: Screen against P. falciparum Asexual Blood Stage (ABS), at 5uM). Conditions: tested at 5 uM.
Format: functional, Dd2

Row | SMILES | INHIBITION
1 | CCn1ccnc1CN1CCCN(C(=O)Cc2ccc(C)s2)CC1 | -75.1%
2 | Cc1nc(CC(=O)N2CCCC[C@H](N(C)C)C2)cs1 | -56.95%
3 | CCn1ccnc1CN1CCCN(C(=O)Cc2ccc(C)nc2)CC1 | -85.3%
4 | Cc1cc(CN2C[C@@H]3CCCO[C@@H]3[C@H](N(C)C(C)C)C2)no1 | -18.2%
5 | CC(C)C[C@H](N)COc1cccc(F)c1Oc1ccc(Cl)cc1 | 86.5%
6 | O=C1N(CCc2ccccc2)CCCC1(O)CNCc1ccc(F)cc1 (configuration not stated) | 78.1%
7 | CC1CN(C)CCN1C(=O)COc1cccc(Oc2ccccn2)c1 (configuration not stated) | -65.8%
8 | CN(C)C(=O)c1ccc(-c2cccc3c2CCNC3)cc1 | -115%
9 | Cc1cccc(CN2CCN3C[C@H](Oc4cccnc4)C[C@H]3C2)n1 | -91.1%
10 | COc1ccc(CN2CCNC(=O)CC2)cc1SC(F)(F)F | 74.5%
11 | CO[C@H]1CCN(Cc2cccs2)[C@@H]2CN(Cc3ccncc3)C[C@H]12 | 61.5%
12 | Cn1cc(C(=O)NCc2cncc3c2CCNC3)cn1 | -118%
13 | O=C(NCCc1ccccn1)[C@@]12CCO[C@@H]1CCN(CC1CC1)C2 | 30.8%
14 | O=C(Cc1cccs1)N1CC[C@H]2[C@H]1CCN2Cc1cccnc1 | 19.8%
15 | Oc1ccc(Cl)cc1CNCc1ccccc1Cl | 76.4%
16 | CC(Cn1ccnc1)NS(=O)(=O)c1ccc(C#N)c(Cl)c1 (configuration not stated) | -24.8%
17 | COc1ccc2c(c1)C1(CCNCC1)CC2NC1CC1 (configuration not stated) | 0.674%
18 | O=C1NC2(CCc3ccccc31)CCN(Cc1cccnc1)C2 (configuration not stated) | -111%
19 | O=C(NCC(=O)N1CCC2(CC1)OCCO2)c1ccoc1 | -196%
20 | CCN1C[C@H]2[C@@H](C1)N(C(=O)Cc1ccsc1)CC[C@H]2OC | -31.1%
21 | Cc1noc(C)c1CN1CCCC2(CCN(C(=O)CC3CC3)C2)C1 (configuration not stated) | -16.5%
22 | CNS(=O)(=O)CC(=O)NC(C)Cc1ccccc1Br (configuration not stated) | -184%
23 | Cc1ncc(CN2C[C@H]3CC(OCc4ccccc4)C[C@H]3C2)cn1 (some centres not stated) | -74.6%

Row | SMILES | INHIBITION
24 | CNC(=O)[C@H]1C[C@@H]2CN(Cc3c(C)noc3C)C[C@@H]2N1C(C)=O | -19.9%
25 | Cc1sc2nc(C(F)(F)F)nc(N3CCCN(C)CC3)c2c1C | 76.1%
26 | CC(C)(C)n1ncc2c1NC(=O)CSC2c1ccsc1 (configuration not stated) | -82.3%
27 | Cc1ccccc1CC(C)NC(=O)Nc1cnn(CC(N)=O)c1 (configuration not stated) | -23.3%
28 | CCS(=O)(=O)N1CCN(CC2CC2)c2ncccc2C1 | -94.6%
29 | COCC(C)NC(=O)c1cn(C(C)(C)C)c2ncccc12 (configuration not stated) | -120%
30 | Cn1ccnc1CNC1CCCOc2c1ccc1ccccc21 (configuration not stated) | 77.2%
31 | CC(C)N(Cc1ccccn1)Cc1nc2c(cnn2C)c(=O)[nH]1 | 74.2%
32 | COCCN(C)C[C@@H]1CCC[C@@H]2CN(Cc3ccc(OC)nc3)C[C@@H]21 | 79.6%
33 | CN(CCO)C[C@@H]1CN(C2CCN(c3ccccc3Cl)CC2)C[C@@H]1CO | 79.5%
34 | COc1ccc(CN2C[C@H]3CCC[C@@H](CN(C)C4CC4)[C@H]3C2)cn1 | 78.2%
35 | CC(C)CCC(=O)N1CCC2(CC1)OCCO2 | -8.85%
36 | FC(F)(F)c1cc(-c2cccs2)nc(N2CCN3CCCC3C2)n1 (configuration not stated) | -47.6%
37 | Cn1cc(C2SCC(=O)Nc3c2c(=O)[nH]n3C2CCOCC2)cn1 (configuration not stated) | -57.4%
38 | CN1CCn2c(-c3ccccc3)cnc2C12CCN(CC1CC1)CC2 | 80.9%
39 | Cc1ccc(NC(=O)CNC(C)Cc2ccsc2)cc1F (configuration not stated) | 22.9%
40 | CC(C)COc1ccc(C2SCC(=O)Nc3c2c(=O)[nH]n3C(C)C)cc1 (configuration not stated) | -35.2%
41 | CC(=O)C1(c2ccccc2)CCN(C(=O)CC2CNCCO2)CC1 (configuration not stated) | -44.7%
42 | CC(C)N1CCCC1c1nc(N(C)C)ncc1I (configuration not stated) | 70.7%
43 | CN1CCC(N2CCOC3(CCCC3)C2)C1=O (configuration not stated) | -26.7%
44 | CN(Cc1cccnc1)[C@@H]1CN(CC2CC2)[C@@H]2CCCO[C@H]12 | -1.12%
45 | Cc1cccnc1CC(C)NC1CCSCC1 (configuration not stated) | 23.6%
46 | Cc1ccccc1CNCC(O)c1ccc(OC(C)C)cc1 (configuration not stated) | 92.4%

Row | SMILES | INHIBITION
47 | Cc1cccc(NC(=O)N2CCC(CO)(Nc3ccccc3)CC2)c1 | -38.235%
48 | Cc1cc(C(F)(F)F)nc(N2CCN3CCCC3C2)n1 (configuration not stated) | -144%
49 | Cc1ccc(CN2C[C@@H]3CN(c4ncccn4)C[C@@H]3C2)cc1 | -62.8%
50 | C[C@@H]1CN2C[C@H](O)CC2CN1Cc1ccncc1 (some centres not stated) | -64.4%
51 | c1cncc(OC[C@@]23CCO[C@@H]2CCN(Cc2cccs2)C3)c1 | -5.17%
52 | Cc1cc(CN2C[C@@H]3CCCO[C@@H]3[C@H](Nc3ccccn3)C2)no1 | -62.6%
53 | CN1C(=O)CCC12CCCN(Cc1nccs1)C2 (configuration not stated) | -74.2%
54 | Cc1ccc(C(=O)N2C[C@@H]3OCCN(C)[C@@H]3C2)cn1 | -12.2%
55 | O=C(C[C@@H]1COC[C@H]2CN(CC3CC3)C[C@@H]12)NCc1cccnc1 | -75.7%
56 | Fc1cccnc1O[C@@H]1CN(Cc2ccco2)[C@@H]2CCCO[C@@H]21 | -48.2%
57 | Cc1ccc2c(c1)C1(CCNCC1)CC2NC(C)C (configuration not stated) | -31.2%
58 | Cn1ncc2c(N3CCCC4(CCNC4)C3)nc(C(C)(C)C)nc21 (configuration not stated) | 38.2%
59 | COc1cccc(CNCc2cccc(Cl)c2)c1O | 85.2%
60 | COc1ccc(CN2CCCC2)cc1Oc1ccc2c(c1)CC(CN)O2 (configuration not stated) | 88.2%
61 | CN(CCCOc1ccccc1)C(=O)c1csc(-c2nnc[nH]2)n1 | 77.1%
62 | O=C(NCc1ccccn1)[C@@]12CCO[C@@H]1CCN(C1CCCC1)C2 | -21.2%
63 | COCCCN1CCCN(C(C)C(=O)Nc2cccc(I)c2)CC1 (configuration not stated) | 90%
64 | CN1Cc2ccccc2NC(=O)C12CCNC2 (configuration not stated) | -33.4%
65 | CC(N)Cc1ccccc1Sc1ccc(O)cc1 (configuration not stated) | 72.4%
66 | CCN(C)CC1CCN(S(=O)(=O)c2cc(C)c(F)cc2Cl)C1 (configuration not stated) | 79.3%
67 | Cc1cnn(CCNCc2nccn2Cc2ccccc2)c1 | 83%
